# This is a sample that favours compounds with a hit; in the whole collection about 11% have one here.
# PNC assembly inh: blocks assembly of the perinucleolar compartment. activity change (PNC), negative = inhibition, % at 10 µM. 140,000 tested, 3.1% active. PC3M PTB-GFP, PNC prevalence imaging, 16 h; stronger effect = lower value;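 active = readout at or below -70, meaning at least 70% loss of cells showing the perinucleolar compartment, a nuclear body marking cancer cells; inconclusive = readout between -30 and a set limit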;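 also: plate controls were DMSO wells for no effect and camptothecin positive control wells for full effect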
#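 Compounds are pinned in duplicate onto adhered PC3M cells stably expressing GFP-tagged PTB and incubated 16 h at 37 C. Cells are then fixed, nuclei stained with Hoechst, and PNC-positive cells counted.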
# HPGD block: inhibitors of human 15-hydroxyprostaglandin dehydrogenase (HPGD). 150,000 tested, 4.3% active. AID 894. purified HPGD, NADH fluorescence kinetic, PGE2 substrate. Potency, µM, for inactives: at the top dose activity change, negative = inhibition, actives largely listed as inhibitors; also: potency is read from the fitted curve at half-maximal effect
#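 NADH formation kinetics: reaction with 30 uM PGE2 and 1 mM NAD+ (final), 20 nM enzyme, Tris-HCl pH 8 with Tween 20, after 15 min compound preincubation at room temperature. Fluorescence change, last versus first of five reads.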
# ALDH1A1 block: ALDH1A1 (human) enzyme inhibition | Purified ALDH1A1, NADH fluorescence, propionaldehyde substrate | 220,000 tested, 7.3% active | Potency, µM (top dose mostly 75.3 µM), for the others: at the top dose activity, negative = inhibition, most hits filed as inhibitors | P00352 | AID 1030;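 also: potency is read from the fitted curve at half-maximal effect; plate controls were no enzyme wells and a reference inhibitor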
# Target sequence (P00352 whole entry, looked up): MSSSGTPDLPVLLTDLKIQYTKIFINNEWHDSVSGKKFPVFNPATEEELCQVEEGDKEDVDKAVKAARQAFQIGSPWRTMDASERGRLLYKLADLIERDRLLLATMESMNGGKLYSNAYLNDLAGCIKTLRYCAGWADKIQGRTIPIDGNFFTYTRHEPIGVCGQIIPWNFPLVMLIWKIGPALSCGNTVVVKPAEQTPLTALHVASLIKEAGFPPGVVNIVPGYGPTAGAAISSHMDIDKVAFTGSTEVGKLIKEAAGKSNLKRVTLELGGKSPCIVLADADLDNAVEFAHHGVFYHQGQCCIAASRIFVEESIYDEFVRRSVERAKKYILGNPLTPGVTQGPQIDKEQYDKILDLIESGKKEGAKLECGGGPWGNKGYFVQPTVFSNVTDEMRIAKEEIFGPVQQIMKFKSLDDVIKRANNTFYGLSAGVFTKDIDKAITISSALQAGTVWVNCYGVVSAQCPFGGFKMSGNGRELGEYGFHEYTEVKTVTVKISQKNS
# Active calls of the source: *; ? = inconclusive; nt = no result shown; ! = not active in a repeat; [ ] = dose if it differs, or a comment. Unless noted, calls follow the shape of the dose curve; as a rule, active = well fitted inhibition curve with a large enough effect (not every such curve was filed as active); inconclusive = small, poorly fitted or top-dose-only effect, or another doubt; inactive = no such curve, though single readings can be large or run the other way. Unless noted, % is scaled to controls: 0 for no effect and ±100 for the full control effect.
SMILES,PNC assembly inh,HPGD block,ALDH1A1 block
CCCCCC(=O)NC(=S)Nc1cccc(C(C)=O)c1,2,14µM*,?
Cc1cc(N=CC2=C(O)CC(C)(C)CC2=O)no1,-20,-1%,-7%
CCCc1cc2c(n1Cc1cc(F)cc(F)c1)C(C)C1CN(C(=O)c3ccccc3)C(C)(C(=O)OC)C21 (centres undefined),nt,-12%,-2%
CCOC(=O)c1c(C)cc(OC)cc1O,nt,?,-13%
COc1ccc(OC)c(NC(=O)COC(=O)Cc2ccc(-c3ccccc3)cc2)c1,?,-8%,-1%
COC(=O)[C@H](Cc1ccccc1)NC(=O)O[C@@H]1C(=O)c2ccc(OC)cc2O[C@H]1c1cccc(C(F)(F)F)c1,nt,-15%,-1%
Cc1cccc2c1[nH]c1nc(N/N=C\c3ccco3)nnc12,21,-7%,-16%
COc1cccc(N/C(SCc2ccccc2Cl)=C(/C#N)C(=O)NCc2cccs2)c1,-125*,-9%,-1%
O=C(Nc1ccc2c(c1)OCCO2)c1ccc(Br)o1,70,28µM*,?
CCOc1ccccc1/C=N/NC(=O)CNC(=O)c1cccs1,nt,nt,7%
C=CC(=O)OCCOCCOC(=O)C=C,nt,-4%,25µM*
COc1ccc(S(=O)(=O)N2CC(O)C[C@H]2C(=O)OCC(=O)N2CCCCCC2)cc1 (some centres undefined),nt,nt,9%
Nc1ncn([C@@H]2O[C@H](CO)[C@@H](O)[C@H]2O)c(=O)n1,nt,-8%,22µM*!
Cc1cc(C)c(C)c(S(=O)(=O)N2CCCCC2C(=O)O)c1C (centres undefined),nt,nt,12%
Cn1cccc1/C=C1\Cc2ccccc2C1=O,nt,nt,11µM*
CC(=O)O[C@@H](C)C#C[Si](C)(C)c1ccccc1,nt,-1%,5%
CC(C)(C)c1ccc(C(=O)CC(=O)c2cc(Cl)ccc2O)cc1,30,-24%,0%
Cc1cccc(-n2nnc3c(=O)n(CC(=O)Nc4cc(C)on4)cnc32)c1,nt,nt,-1%
O=C(Nc1ccc(S(=O)(=O)N2CCCC2)cc1)c1ccc2c(=O)n3c(nc2c1)CCCCC3,?,-12%,?
CCN1C(c2ccccc2)=C(c2ccccc2)S/C1=C/C=C1\SC(=S)N(C)C1=O,-7,-7%,?
CCOc1ccc(N2C(=O)C3C4C=CC(CC4)C3C2=O)c([N+](=O)[O-])c1 (centres undefined),-10,-21%,28µM*
O=S(=O)(c1ccccc1)N1CCC2(CCN(Cc3ccncc3)CC2)CC1,nt,-8%,-16%
CCN(Cc1ccccc1)C(c1ccccn1)c1nnnn1C1CCCCC1 (centres undefined),-15,-6%,-1%
CCOc1ccc(C(=O)CCN2CCCCCC2)cc1,19,-14%,0.063µM*
CCOC(=O)N/N=C(/C)c1ccc(N2C(=O)C3CCCCC3C2=O)cc1 (centres undefined),nt,nt,-14%
SMILES,PNC assembly inh,HPGD block,ALDH1A1 block
O=C1CC(c2cccc(Cl)c2)Cc2nc(N3CCOCC3)ncc21 (centres undefined),-17,-28%,-5%
C=CCn1c(SCc2nc3sc(C(=O)O)c(C)c3c(=O)[nH]2)nnc1-c1ccc(C(C)(C)C)cc1,nt,nt,20µM*
CN1CCN(NC(=O)CSc2ccc(Cl)cc2Cl)CC1,nt,nt,5%
COCCn1c(-c2ccccc2)nc2ccccc21,-113*,?,10%
COCC(C)NC(C(=O)Nc1ccc(C)c(Cl)c1)c1ccccc1 (centres undefined),41,-11%,?
O=C(COC(=O)CNC(=O)c1ccccc1)Nc1ccc2c(c1)OCO2,nt,nt,2%
COc1cc(-c2nc(S(=O)(=O)c3ccccc3)c(N3CCOCC3)o2)cc(OC)c1OC,14,-2%,10µM*
CC(C)CC(=O)N1CCN(Cc2cccc(F)c2)CC1,65,-15%,-3%
N#Cc1cc2c(nc1SCc1ccccc1)CCCC2=O,-25,-21%,?
CC(C)C[C@@H](CC(=O)N[C@@H](CCC(=O)O)CC(=O)O)NC(=O)[C@@H]1CNCC[C@H]1NC(=O)C[C@H](CCCN)NC(=O)C[C@H](CO)NC(=O)[C@@H]1CNCC[C@H]1N,nt,-8%,?
CC1(C)CC(=O)c2sc(NC(=O)C3CC3)nc2C1,27,-26%,11µM*
FC(F)(F)c1ccccc1-c1cc(NCc2cccs2)ncn1,nt,nt,-5%
CCN1CCN(C(=S)c2ccc(Br)cc2)CC1,49,-30%,-1%
Cc1ccc(S(=O)(=O)CCC(=O)OCc2ccc(S(=O)(=O)C(C)C)cc2)cc1,nt,nt,2.5µM*
Cc1cc2cc(CNC(=O)C3CC3)ccc2n1C,-8,?,?
CCCOc1ccc(NC(=O)C2CC(=O)N(C(C)C)C2)cc1 (centres undefined),23,nt,-2%
Cc1ccc(CCN2CC(C(=O)NCCN3CCCCCC3)CC2=O)cc1 (centres undefined),-12,2%,11%
CSc1nnc(NC(=O)c2ccc(C)c(S(=O)(=O)N3CCOCC3)c2)s1,?,20µM*,?
CCCSc1oc(-c2ccco2)nc1S(=O)(=O)c1ccccc1,?,-26%,?
CC(NC(=O)CSc1nc2c(c(C(F)(F)F)n1)CCc1ccccc1-2)c1ccccc1 (centres undefined),-5,-17%,-6%
CCOC(=O)c1nnn(CC(=O)NC(=O)Nc2ccc(F)cc2)c1C(=O)OCC,nt,nt,11%
Cn1c(=O)c(=O)n(C)c2cc(S(=O)(=O)Nc3ccc4c(c3)OCCO4)ccc21,?,25µM*,-2%
CC(c1ccccc1)N1C(=O)C2C3C=CC(C4CC34)C2C1=O (centres undefined),nt,nt,7%
CSc1nc2ccc(NC(=O)C3CCCO3)cc2s1 (centres undefined),10,28µM*,?
O=C(O)c1ccc(NC2=C(N3CCOCC3)C(=O)c3ccccc3C2=O)cc1,?,-12%,19µM*
SMILES,PNC assembly inh,HPGD block,ALDH1A1 block
CCOC(=O)CN1CC23C=CC(O2)C(C(=O)NCc2cccs2)C3C1=O (centres undefined),38,-3%,12%
CO[C@]1(C2=NCCN2)COc2ccccc2O1,nt,-4%,-6%
CCN(CC)S(=O)(=O)c1cccc(C(=O)OCC(=O)NC(C)c2ccccc2)c1 (centres undefined),nt,nt,0%
Clc1ccccc1CSc1ncn(-c2ccccc2)n1,17,18µM*,-3%
CCN(CC)c1ccc(/C=N/NC(=O)c2ccc([N+](=O)[O-])cc2)cc1,nt,nt,28µM*
CCCCN(CC(=O)Nc1c(C)cccc1CC)C(=O)SCC,-11,-4%,9%
COC(=O)CC1=COC(O)C2C(CO)=CC[C@@H]12 (some centres undefined),nt,nt,-3%[13.5 µM]
O=C(NN1CCN(Cc2ccccc2)CC1)c1ccc(N2CCOCC2)c([N+](=O)[O-])c1,nt,nt,2.2µM*
CCCCC(=O)Nc1cccc(NC(=S)NC(=O)C(C)C)c1,44,-5%,-1%
COc1ccc(/C=N/NS(=O)(=O)c2ccc(C)cc2)cc1OC(=O)c1ccc(C)cc1,-8,-23%,?
O=C(Nc1cccnc1)c1cnc2ccccc2n1,-88*,nt,11%
COc1ccccc1CN1CCNC(=O)C1CC(=O)NCCOc1cccnc1 (centres undefined),nt,nt,-2%

# From PubChem BioAssay
